The target in experiment [1] is Lysosomal acid glucosylceramidase (Homo sapiens) (UniProt P04062). The experiment in a line: Glucocerebrosidase-p2 (AID 348; in the data active = potency below about 10 µM; note: potency is the fitted concentration of half-maximal effect). The note with it: purified GBA, blue fluorogenic substrate, 40 min. The procedure, abridged: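 Normal human glucocerebrosidase (0.2 nM) with blue fluorogenic substrate (80 uM final) in citrate/phosphate pH 5.9 with 10mM sodium taurocholate, 0.01% tween-20; 40 min RT, NaOH/glycine stop; fluorescence Ex 365/Em 440; AC50 from a titration from 0.6 nM upwards.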
Sequence of Lysosomal acid glucosylceramidase (Homo sapiens) (P04062 whole entry, looked up): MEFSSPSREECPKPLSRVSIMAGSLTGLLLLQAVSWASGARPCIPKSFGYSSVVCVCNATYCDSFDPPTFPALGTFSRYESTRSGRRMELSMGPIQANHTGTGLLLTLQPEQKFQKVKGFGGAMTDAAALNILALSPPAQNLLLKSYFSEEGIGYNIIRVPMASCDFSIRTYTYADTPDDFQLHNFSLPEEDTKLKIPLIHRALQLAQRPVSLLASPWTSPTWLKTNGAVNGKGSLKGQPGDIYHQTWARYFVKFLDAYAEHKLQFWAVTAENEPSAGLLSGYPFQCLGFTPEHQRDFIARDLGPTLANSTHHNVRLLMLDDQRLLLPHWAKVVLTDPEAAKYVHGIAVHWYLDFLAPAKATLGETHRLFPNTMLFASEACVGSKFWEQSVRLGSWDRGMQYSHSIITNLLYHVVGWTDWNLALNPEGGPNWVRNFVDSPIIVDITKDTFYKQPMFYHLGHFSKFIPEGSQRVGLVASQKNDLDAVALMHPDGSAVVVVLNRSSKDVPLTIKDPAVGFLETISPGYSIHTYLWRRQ

A short description of experiment [2]: AP1 Signaling Pathway (AID 357; active = well fitted curve in either direction with a large enough effect, not every such curve was filed as active;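 note: ME-180 reporter cells stimulated with EGF at its EC50 level; % is set by controls: 0 for no effect and ±100 for the full control effect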). The note with it: ME-180 AP-1-bla reporter, EGF-induced, beta-lactamase ratio, 5 h; at 7.69 µM (top of the series) unless noted. The procedure, abridged:
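AP-1-bla ME-180 cells, Opti-MEM + 0.5% dialyzed FBS, plated overnight 37 °C. Cpd titration + EC50 EGF, 5 h 37 °C. CCF4 2.5 h RT; ex 405, em 460/530 ratio → %activity, AC50.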

Experiment [3] can be described thus: NFAT Signaling Pathway (AID 444; active = well fitted curve in either direction with a large enough effect, not every such curve was filed as active;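 note: carbachol stimulus at about its EC50 of 1 µM final; % is set by controls: 0 for no effect and ±100 for the full control effect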). The following applies: Jurkat NFAT-bla M1, carbachol, beta-lactamase ratio, 5 h; at 7.69 µM (top of the series) unless noted. The essentials: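 Jurkat cells with NFAT-driven β-lactamase reporter and co-expressed M1 receptor, stimulated with carbachol (final 1 uM, ~EC50), compound titration, 5 h at 37 °C. CCF4 loaded 1 h at RT; 460/530 nm ratio gave %activity and AC50.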

Experiment [4] in a line: Stat Signaling Pathway (AID 446; active = well fitted curve in either direction with a large enough effect, not every such curve was filed as active;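 note: ME-180 cervical cancer cells given 40 pM IL-6 alongside compound; SIE-controlled beta-lactamase reporter measured as 460/530 nm FRET emission ratio; % is set by controls: 0 for no effect and ±100 for the full control effect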). The following applies: ME-180 (cervical carcinoma) SIE beta-lactamase reporter, IL-6 stimulated, 5 h; at 7.69 µM (top of the series) unless noted. The procedure, abridged: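 Compound effects on IL-6-induced STAT reporter activity were measured in ME-180 cells. After overnight culture, cells were co-treated with 40 pM IL-6 for 5 hrs before beta-lactamase substrate loading at room temperature.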

Experiment [5] deals with Glucocorticoid receptor (Homo sapiens) (UniProt P04150). The experiment in a line: GR-GFP Redistribution (AID 450;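 active = compounds whose dose series gives a full or clear partial fitted curve of increased nuclear translocation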; note: potency is the fitted concentration of half-maximal effect). The note with it: U2OS GR-GFP nuclear translocation, laser cytometry, 2 h.
Sequence of Glucocorticoid receptor (Homo sapiens) (P04150 whole entry, looked up): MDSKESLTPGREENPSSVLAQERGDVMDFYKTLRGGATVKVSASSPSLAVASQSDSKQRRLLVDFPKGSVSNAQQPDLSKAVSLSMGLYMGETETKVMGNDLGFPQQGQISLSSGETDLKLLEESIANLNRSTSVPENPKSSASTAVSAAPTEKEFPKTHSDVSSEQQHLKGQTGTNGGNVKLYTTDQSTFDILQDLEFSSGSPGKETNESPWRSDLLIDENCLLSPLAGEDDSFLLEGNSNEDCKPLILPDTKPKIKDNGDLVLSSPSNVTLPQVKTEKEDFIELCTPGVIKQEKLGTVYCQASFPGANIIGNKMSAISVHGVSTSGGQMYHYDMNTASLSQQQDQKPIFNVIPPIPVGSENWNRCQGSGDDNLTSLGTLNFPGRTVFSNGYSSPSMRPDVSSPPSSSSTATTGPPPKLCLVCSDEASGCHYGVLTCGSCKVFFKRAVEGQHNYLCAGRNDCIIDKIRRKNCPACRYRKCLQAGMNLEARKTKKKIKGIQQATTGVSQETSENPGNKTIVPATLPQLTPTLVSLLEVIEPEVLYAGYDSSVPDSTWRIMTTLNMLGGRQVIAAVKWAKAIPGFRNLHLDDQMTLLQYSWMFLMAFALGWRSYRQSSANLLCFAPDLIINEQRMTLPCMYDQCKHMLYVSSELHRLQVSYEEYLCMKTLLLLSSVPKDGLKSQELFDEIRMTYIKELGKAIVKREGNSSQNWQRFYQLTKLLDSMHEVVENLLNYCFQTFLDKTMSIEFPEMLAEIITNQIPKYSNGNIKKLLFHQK
Experiment [6] has the same target. The experiment in a line: GR-EFC Redistribution (AID 451; calls by dose curve; note: potency is the fitted concentration of half-maximal effect). The following applies: CHO-K1 GR-EFC translocation, beta-gal luminescence, 2 h. The essentials:
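CHO-K1 cells expressing nuclear EA and GR-ED fragments of b-gal; compounds titrated up to 46 uM final, 2 h at 37 C. GR nuclear translocation read as complemented b-gal luminescence after 1 h RT detection.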

Experiment [7] has as its target Mitogen-activated protein kinase 10 (Mus musculus) (UniProt Q61831). The experiment in a line: JNK3 AlphaScreen Assay (AID 530; active = well fitted curve in either direction with a large enough effect, not every such curve was filed as active;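 note: kinase came from lysate of stimulated human HepG2 cells; signal reports phosphorylation of biotinylated GST-cJun 1-79 at Ser73 with 10 µM ATP; % is set by controls: 0 for no effect and ±100 for the full control effect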). The following applies: JNK3 lysate, c-Jun phosphorylation; series mostly up to 57.1 µM. The procedure, abridged: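 Activity was read by AlphaScreen after JNK3-containing HepG2 lysate (cytokine pre-activated) phosphorylated biotinylated GST-cJun with 10 uM ATP at room temperature. Phospho-Ser73 cJun antibody with Protein-A acceptor beads provided detection.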
(In general: Alpha assays give light when donor and acceptor beads are brought close together.)

For experiment [8], the target named is 3',5'-cyclic-AMP phosphodiesterase 4B (Homo sapiens) (UniProt Q07343). The experiment is described as follows: qHTS Assay for Inhibitors of PDE-IV (AID 607; active = well fitted activation curve with a large enough effect in the main read-out, with a control signal flat, not every such curve was filed as active; note: % of control where 0% means no effect). The note with it: HEK293 ACTOne CNG channel cells, membrane potential fluorescence; series mostly up to 22.9 µM. The procedure, abridged:
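ACTOne HEK293 cells carry a modified cAMP-gated CNG channel and express endogenous PDE4; plated 1000 cells/well, compounds up to 22.9 uM final. Membrane-potential dye fluorescence (ex 535/em 590) was read; parental cells received 10 uM forskolin + 100 uM RO 20-1724.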
In general terms: In qHTS, concentration-response curves come from the screen itself.

Experiment [9] is described as follows: qHTS Assay for Lipid Storage Modulators (AID 1519; calls by dose curve). The following applies: Drosophila S3 cells, BODIPY lipid droplet/cell ratio, laser cytometry, cells loaded with oleic acid; for activity change, negative = inhibition: at 57.5 µM (top of the series). The essentials: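 Cells seeded at 5,000 per well were treated with compounds over a concentration series and loaded with oleic acid (400 uM, as added). Lipid droplet fluorescence (488 nm excitation, 500-530 nm channel) was read by laser-scanning cytometry and normalized to 20 uM Triacsin C.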

In experiment [10] the target is Dual specificity protein kinase CLK4 (Homo sapiens) (UniProt Q9HAZ1). The experiment is described as follows: qHTS Assay for Inhibitors of CDC-like Kinase 4 (Kinase-Glo Assay) (AID 1770). Note: % is set by controls: 0 for no effect and ±100 for the full control effect; nearly all actives have a fitted effect of over 65% in size. The note with it: recombinant Clk4, Kinase-Glo ATP depletion luminescence; series mostly up to 66.7 µM. The essentials: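 25 nM Clk4 with 100 uM RS repeat peptide and 1 uM ATP (final) in Tris pH7.5, 10 mM MgCl2, 4.5 h at room temperature. Remaining ATP measured by Kinase-Glo luciferase luminescence.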
Sequence of Dual specificity protein kinase CLK4 (Homo sapiens) (Q9HAZ1 whole entry, looked up): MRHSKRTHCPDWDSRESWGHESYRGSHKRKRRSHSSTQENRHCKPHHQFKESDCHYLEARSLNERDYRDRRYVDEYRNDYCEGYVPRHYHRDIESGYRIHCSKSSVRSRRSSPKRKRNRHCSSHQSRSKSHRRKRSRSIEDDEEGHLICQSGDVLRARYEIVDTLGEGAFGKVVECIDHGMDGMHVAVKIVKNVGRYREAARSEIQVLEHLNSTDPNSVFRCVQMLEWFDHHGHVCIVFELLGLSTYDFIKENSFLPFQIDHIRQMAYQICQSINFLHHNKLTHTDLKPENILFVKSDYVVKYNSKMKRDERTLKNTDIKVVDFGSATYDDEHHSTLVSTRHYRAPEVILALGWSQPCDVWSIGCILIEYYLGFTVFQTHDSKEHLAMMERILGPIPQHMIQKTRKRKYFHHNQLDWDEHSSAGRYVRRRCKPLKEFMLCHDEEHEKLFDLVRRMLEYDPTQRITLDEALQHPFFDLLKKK

For experiment [11] the target is unchanged. The experiment is described as follows: qHTS Assay for Inhibitors of CDC-like Kinase 4 (ADP-Glo Assay) (AID 1771). Note: % is set by controls: 0 for no effect and ±100 for the full control effect; nearly all actives have a fitted effect of over 70% in size. The following applies: recombinant CLK4, ADP-Glo luminescence; series mostly up to 80 µM. The procedure, abridged: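 Compounds are pin-transferred onto substrate mix (100 uM RS peptide, 1 uM ATP), then 25 nM Clk4 is added. After 1 hr at room temperature, ADP-Glo reagent runs 45 min, detection reagent 30 min, then luminescence is read.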

Experiment [12] has the same target. The experiment in a line: qHTS Assay for Inhibitors of CDC-like Kinase 4 (ADP-FP Assay) (AID 1795). Note: % is set by controls: 0 for no effect and ±100 for the full control effect; nearly all actives have a fitted effect of over 60% in size. The note with it: Transcreener ADP fluorescence polarization; series mostly up to 50 µM. The procedure, abridged: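 Recombinant Clk4 (6.25 nM) phosphorylated 100 uM RS repeat peptide with 1 uM ATP in 25 mM Tris pH 7.5, 10 mM MgCl2, 0.5 mM EGTA, 2.5 mM DTT, 0.01% Triton X-100 for 1 h. ADP was detected by Transcreener ADP2 competitive fluorescence polarization after 30 min at room temperature.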

The target in experiment [13] is Ubiquitin carboxyl-terminal hydrolase 1 (Homo sapiens) (UniProt O94782). The experiment in a line: Inhibitors of USP1/UAF1: Pilot qHTS (AID 504865).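 Note: rhodamine fluorescence freed from ubiquitin-rhodamine substrate followed over time; top concentration of the series differs between compounds; % is set by controls: 0 for no effect and ±100 for the full control effect; nearly all actives have a fitted effect of over 35% in size.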 The note with it: purified USP1/UAF1, Ub-rhodamine cleavage fluorescence; series mostly up to 54.9 µM. The procedure, abridged: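 USP1/UAF1 complex at 1 nM preincubated 15 min at room temperature with compound, then Ub-Rho substrate added at 150 nM final. Fluorescence (480/540 nm) read kinetically in 50 mM HEPES pH 7.8, 0.5 mM EDTA, 1 mM TCEP, 0.1 mg/ml BSA, 0.01% Tween-20.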
Sequence of Ubiquitin carboxyl-terminal hydrolase 1 (Homo sapiens) (O94782 whole entry, looked up): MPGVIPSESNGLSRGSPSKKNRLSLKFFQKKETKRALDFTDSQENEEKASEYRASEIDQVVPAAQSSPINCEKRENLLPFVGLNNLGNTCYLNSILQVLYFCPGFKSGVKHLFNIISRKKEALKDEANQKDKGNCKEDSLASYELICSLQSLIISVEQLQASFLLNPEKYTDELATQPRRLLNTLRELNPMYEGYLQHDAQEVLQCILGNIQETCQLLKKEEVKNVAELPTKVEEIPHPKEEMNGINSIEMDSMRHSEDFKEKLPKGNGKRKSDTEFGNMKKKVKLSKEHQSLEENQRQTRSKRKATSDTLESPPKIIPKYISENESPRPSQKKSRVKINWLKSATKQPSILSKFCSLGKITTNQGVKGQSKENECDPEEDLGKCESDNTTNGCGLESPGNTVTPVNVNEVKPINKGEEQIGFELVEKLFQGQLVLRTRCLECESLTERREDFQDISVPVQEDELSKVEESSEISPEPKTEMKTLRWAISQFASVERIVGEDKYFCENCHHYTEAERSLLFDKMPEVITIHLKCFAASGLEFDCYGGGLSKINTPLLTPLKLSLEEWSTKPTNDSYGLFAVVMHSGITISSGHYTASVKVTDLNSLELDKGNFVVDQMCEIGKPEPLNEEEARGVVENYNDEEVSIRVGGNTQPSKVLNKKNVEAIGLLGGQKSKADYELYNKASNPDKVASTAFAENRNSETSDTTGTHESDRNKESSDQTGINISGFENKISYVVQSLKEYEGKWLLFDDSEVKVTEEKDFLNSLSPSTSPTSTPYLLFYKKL

Experiment [14] is described as follows: Primary qHTS for small molecule stabilizers of the endoplasmic reticulum resident proteome: Secreted ER Calcium Modulated Protein (SERCaMP) assay (AID 1508630). Note: % is set by controls: 0 for no effect and ±100 for the full control effect. The note with it: SH-SY5Y GLuc-SERCaMP (Gaussia luciferase released on ER calcium loss) secretion, thapsigargin, luminescence; series mostly up to 38.4 µM. The essentials:
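The SH-SY5Y reporter protocol was run at 3 concentrations up to 38.3 uM (primary) or 11 concentrations (follow-up): 16 h compound, 100 nM thapsigargin for 4 h, then extracellular luciferase luminescence.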

Where [15] appears, read: measured here: cell count channel max response.
The mark [16] stands for this setting: measured here: lipid channel max response.

Results filed as inconclusive are left out. Calls of active or inactive are those of the source. Unless noted, calls come from the whole dose curve; as a rule, active = well fitted curve in the direction sought with a large enough effect; inconclusive = small, poorly fitted or top-dose-only effect, or another doubt; inactive = no such curve, though single readings can be large; an effect the other way counts as inactive or inconclusive.

Sequence of 3',5'-cyclic-AMP phosphodiesterase 4B (Homo sapiens) (Q07343 whole entry, looked up): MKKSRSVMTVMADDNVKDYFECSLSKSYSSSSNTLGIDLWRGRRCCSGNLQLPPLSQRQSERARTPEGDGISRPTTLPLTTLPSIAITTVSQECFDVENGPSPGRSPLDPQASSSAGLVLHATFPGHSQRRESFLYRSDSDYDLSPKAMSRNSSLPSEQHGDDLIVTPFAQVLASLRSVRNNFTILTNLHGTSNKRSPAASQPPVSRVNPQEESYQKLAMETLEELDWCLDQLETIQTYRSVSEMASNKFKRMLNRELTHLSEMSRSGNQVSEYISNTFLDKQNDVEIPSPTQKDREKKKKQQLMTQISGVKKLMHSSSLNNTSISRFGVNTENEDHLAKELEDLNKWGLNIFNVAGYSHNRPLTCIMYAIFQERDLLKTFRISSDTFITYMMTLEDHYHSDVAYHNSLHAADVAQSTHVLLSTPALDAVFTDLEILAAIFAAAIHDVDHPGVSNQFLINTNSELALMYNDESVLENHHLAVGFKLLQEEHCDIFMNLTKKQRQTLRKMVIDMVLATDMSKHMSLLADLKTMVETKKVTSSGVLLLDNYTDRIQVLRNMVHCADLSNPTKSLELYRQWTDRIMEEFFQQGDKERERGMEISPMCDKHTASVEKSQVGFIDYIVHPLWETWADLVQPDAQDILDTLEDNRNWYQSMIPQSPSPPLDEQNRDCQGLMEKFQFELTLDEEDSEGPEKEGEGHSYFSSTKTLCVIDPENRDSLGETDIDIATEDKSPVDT

For `O=c1c(-c2cc(F)cc(F)c2)nc2cnc(N3CCOCC3)nc2n1Cc1cccs1`, the Potency was > 11.4 µM (inactive) in experiment [1], > 9.22 µM (inactive) in experiment [5] and > 46 µM (inactive) in experiment [6]. For the same compound, the activity change, negative = inhibition in [2] was 6.66% (inactive); in [3], 22.7% (inactive); in experiment [9] it was 3.39% (inactive). Further, the activity, negative = inhibition in experiment [4] is 6.69% (inactive). Moreover, in [7], the compound was called inactive. Moreover, the Potency entry in experiment [8], in [10], in experiment [11], in experiment [12], in [13] and in experiment [14] was “inactive” each time. The max response amounted to 18.1% in experiment [9] (setting [15]) and 23.4% in experiment [9] (setting [16]).

Take `COCCn1c(=O)c(-c2cn(C)c3ccccc23)nc2cnc(N3CCOCC3)nc21`: the figures for the Potency in experiment [1], in experiment [5] and in [6] were > 11.4 µM (inactive), > 9.22 µM (inactive) and > 46 µM (inactive), respectively. The activity change, negative = inhibition in experiment [2] is -12.3% (inactive); in experiment [3], 5.44% (inactive); in experiment [9], 4.05% (inactive). Moreover, in [4], the activity, negative = inhibition was -11.9% (inactive). Moreover, the compound was classed as inactive in experiment [7]. Moreover, the Potency result in experiment [8], in experiment [10], in experiment [11], in experiment [12], in [13] and in experiment [14] was “inactive” throughout. Further, the max response in experiment [9] (setting [15]) is 6.29%; in experiment [9] (setting [16]), 8.52%.

As to `COCCn1c(=O)c(-c2ccc(Cl)cc2)nc2cnc(Oc3cccc(Cl)c3)nc21`, the Potency in [1] was > 11.4 µM (inactive); in [5] it was > 9.22 µM (inactive); in experiment [6] it was > 46 µM (inactive). Also, the results for the activity change, negative = inhibition in [2], in [3] and in experiment [9] were 13.2% (inactive), -0.0987% (inactive) and 4.42% (inactive), respectively. Also, the activity, negative = inhibition in experiment [4] is -8.1% (inactive). Moreover, the compound was called inactive in experiment [7]. Moreover, the Potency result in experiment [8], in [10], in experiment [11], in experiment [12], in experiment [13] and in experiment [14] was “inactive” in each case. In addition, the max response is 19.3% in experiment [9] (setting [15]) and 25.5% in [9] (setting [16]).

As for `COc1ccccc1-c1nccc(NC2CCNCC2)n1`, the Potency is > 11.4 µM (inactive) in [1], > 46 µM (inactive) in [5] and > 46 µM (inactive) in [6]. Moreover, the activity change, negative = inhibition is 3.56% (inactive) in experiment [2], 5.88% (inactive) in experiment [3] and 2.87% (inactive) in [9]. For the same compound, the activity, negative = inhibition in [4] is 27.9% (inactive). Moreover, in experiment [7], the call was inactive. The Potency entry in experiment [8], in [10], in experiment [11], in [12], in experiment [13] and in [14] was “inactive” in each case. Further, the max response in [9] (setting [15]) was determined as 7.38%; in experiment [9] (setting [16]), 8.77%.

On to `COc1cccc(Nc2ncc3nc(-c4ccccc4)c(=O)n(Cc4cccs4)c3n2)c1`, for which the Potency was > 11.4 µM (inactive) in experiment [1], > 9.22 µM (inactive) in experiment [5] and > 46 µM (inactive) in experiment [6]. The figures for the activity change, negative = inhibition in experiment [2], in [3] and in [9] were -7.2% (inactive), -11.8% (inactive) and 5.46% (inactive), respectively. The activity, negative = inhibition in experiment [4] is 21.9% (inactive). Also, the outcome in [7] was inactive. Also, the max response in [9] (setting [15]) came out at 20.3%; in experiment [9] (setting [16]), 24.9%. For the same compound, the Potency entry in experiment [10], in experiment [11], in experiment [12], in experiment [13] and in experiment [14] was “inactive” in each case.

For `COc1cccc(Cn2c(=O)c(-c3ccc(F)cc3)nc3cnc(OC)nc32)c1`, the Potency in experiment [1] is > 11.4 µM (inactive); in experiment [5] it was > 9.22 µM (inactive); in experiment [6] it was > 46 µM (inactive). Moreover, the activity change, negative = inhibition in experiment [2] was -1.52% (inactive); in experiment [3], -0.296% (inactive); in [9] it was 7.13% (inactive). Besides, the activity, negative = inhibition in experiment [4] is 6.3% (inactive). Besides, the compound was called inactive in experiment [7]. Further, the Potency entry in experiment [8], in experiment [10], in experiment [11], in experiment [12], in experiment [13] and in experiment [14] was “inactive” in each case. The values for the max response in experiment [9] (setting [15]) and in [9] (setting [16]) were 25.9% and 31.8%, respectively.

Source of the values: PubChem BioAssay (NCATS).
